A selection: hits, their analogues and other compounds. The true share with any hit is near 5.2%.
SMARCA2 act: SMARCA2 function activation, primary screen; MG213 cells, MMTV-luciferase reporter, dexamethasone, overnight; activation, % at 9.1 µM; 1% of 370,000 active; in the data active = activation above about 7.8%
NadD inh: blocks S. aureus nicotinate mononucleotide adenylyltransferase. purified NadD enzyme, colorimetric absorbance read-out. inhibition, % at 20 µM. 0.78% of 360,000 active; in the data active = inhibition above about 26%
Vif inh: HIV Vif inhibition; HEK293T cells, Vif self-association by quenched fluorescence, imaging, 24 h; inhibition, % at 7.49 µM; 0.35% of 340,000 active; in the data active = inhibition above about 50%, passing the limit was not always enough; inconclusive = no clear call, values can overlap the other calls; inactive = below about 31%
esBAF inh: SWI/SNF esBAF complex inhibition. mouse ES cells, Bmi1-luciferase knock-in reporter, 24 h; 100% = twice the neutral-well signal. reporter increase, % at 12.5 µM. 2% of 350,000 active; in the data active = activation above about 40%; inconclusive = no clear call, values can overlap the other calls;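 also: a rise in the Bmi1 reporter signal indicates esBAF inhibition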
SKN-1 inh: blocks SKN-1 activity in C. elegans | inhibition, % at 21.8 µM | 0.49% of 360,000 active | AID 624304 | C. elegans VP596 Pgst-4::GFP/RFP ratio, acrylamide-induced, 24 h;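 active = interference check ratio from 0.5 to 1.5 plus GFP to RFP signal ratio inhibition reaching or exceeding a fixed threshold, cut at about 30% in these data, passing the limit was not always enough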
GRIN3A LBD mod: NR3A (human) ligand-binding domain modulation. 2.5% of 340,000 active. NR3A LBD differential scanning fluorimetry, Tm shift; 0% = protein alone, 100% = glycine-bound protein. Tm shift relative to glycine control, % at 25 µM;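 active = melting temperature shift of at least 10% of the positive control shift, at one fixed dose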
Large screens that a line does not name were inactive; ! = a repeat was not active.

CN(C(=O)COC(=O)c1cccnc1Cl)C1CCCCC1	esBAF inh 56
COc1ccc(C(=O)Nc2ccc(NC(=O)c3cc(OC)c(OC)c(OC)c3)cn2)cc1	none
COc1cccc2c1C(=O)c1ccc3ccccc3c1C2=O	esBAF inh 47 (no result: SMARCA2 act)
OC(c1ccc(F)c(F)c1)c1nc(-c2ccc3ccccc3c2)cs1 (centres undefined)	esBAF inh 67.7 (no result: GRIN3A LBD mod)
N#Cc1ccc(-c2nc3ccc(Cl)cn3c2Cc2ccsc2)cc1	none (no result: Vif inh, GRIN3A LBD mod)
O=C(Nc1ccc(NC(=O)C23CC4CC(CC(C4)C2)C3)cn1)c1ccco1	esBAF inh 49 (no result: Vif inh)
COc1ccc(S(=O)(=O)N2CCN(Cc3ccccc3)CC2)cc1	GRIN3A LBD mod 11.2
COc1ccc(Cl)cc1NC(=O)C1CCCO1 (centres undefined)	none (no result: Vif inh)
O=C(CSCc1cc(=O)n2ccsc2n1)Nc1ccc(F)cc1	none
O=C(c1cc(=O)c2ccccc2o1)N(Cc1ccccc1)C1CCS(=O)(=O)C1 (centres undefined)	none
COc1ccccc1-c1ccc(/C=C2/C=C(CC(C)C)OC2=O)o1	none
COc1ccccc1-c1ccc([C@H]2[C@@H](CO)N(C(=O)NC3CCCCC3)[C@H]2C#N)cc1	esBAF inh 59.4 (no result: SMARCA2 act, NadD inh, Vif inh, SKN-1 inh, GRIN3A LBD mod)
CC(C)OCCCNC(=O)C1CCC(CNS(=O)(=O)c2ccccc2)CC1 (centres undefined)	none (no result: esBAF inh)
Cc1ccc(Nc2ncnc3ccccc23)cc1	esBAF inh 46
N#C[C@H]1[C@@H](c2ccc(C3=CCCC3)cc2)[C@@H](CO)N1C(=O)Nc1ccccc1F	none (no result: SMARCA2 act, NadD inh, Vif inh, SKN-1 inh, GRIN3A LBD mod)
Cc1ccc(NC(=O)Nc2ccon2)cc1	none (no result: esBAF inh)
COc1ccc(C(=O)Nc2ccc(NC(=O)c3cccc(OC)c3)cn2)cc1	GRIN3A LBD mod 38
Cc1nc(-c2ccc3c(c2)OCO3)cs1	none
N#Cc1ncccc1CCc1cccc(Cl)c1	esBAF inh 42.6
CC1CCN(C(=O)CSCc2ccc(Cl)cc2)CC1	esBAF inh 49
C[C@H]1CCCCO[C@H](CN(C)C(=O)NC2CCCCC2)[C@@H](C)CN([C@@H](C)CO)C(=O)c2cc(NC(=O)CCCN(C)C)ccc2O1	none (no result: SMARCA2 act, NadD inh, Vif inh, SKN-1 inh, GRIN3A LBD mod)
O=C(COc1ccc([N+](=O)[O-])cc1)Nc1ccc(NC(=O)c2ccccc2)cc1	GRIN3A LBD mod 13
CN1C(=O)c2cc(NC(=O)c3cscn3)ccc2OC[C@@H]2O[C@@H](CC(=O)NCC3CC3)CC[C@@H]21	none (no result: SMARCA2 act, NadD inh, Vif inh, SKN-1 inh, GRIN3A LBD mod)
c1ccc(Nc2nc(-c3ccccc3)nc3ccccc23)cc1	GRIN3A LBD mod 11
COc1ccc(S(=O)(=O)Nc2ccc3c(c2)C(=O)N(C)C[C@H](OC)[C@@H](C)CN[C@@H](C)CO3)cc1	none (no result: SMARCA2 act, NadD inh, Vif inh, SKN-1 inh, GRIN3A LBD mod)
Cc1ccc(S(=O)(=O)N(C)C[C@H]2OCc3cn(nn3)CCCC(=O)N([C@H](C)CO)C[C@H]2C)cc1	none (no result: SMARCA2 act, NadD inh, Vif inh, SKN-1 inh, GRIN3A LBD mod)
CO[C@H]1CN(C)C(=O)c2cc(NC(=O)NC(C)C)ccc2OC[C@@H](C)N(C(=O)C2CCC2)C[C@@H]1C	none (no result: SMARCA2 act, NadD inh, Vif inh, SKN-1 inh, GRIN3A LBD mod)
Cc1cc(Cl)c(OCCCCN2CCOCC2)c(Br)c1	none (no result: esBAF inh)
Cn1c(-c2ccc3ccccc3n2)nc2cnccc21	esBAF inh 66
Cc1cccc2c(=O)cc(C)n(Cc3ccccc3)c12	GRIN3A LBD mod 12 (no result: esBAF inh)
C[C@@H]1CCCCO[C@H](CN(C)C)[C@@H](C)CN([C@@H](C)CO)C(=O)c2cc(NC(=O)c3ccccc3)ccc2O1	none (no result: SMARCA2 act, NadD inh, Vif inh, SKN-1 inh, GRIN3A LBD mod)
O=C(c1ccc(COc2ccccc2Cl)o1)N1CCN(Cc2ccc3c(c2)OCO3)CC1	GRIN3A LBD mod 15!
COc1ccc(C2CC(c3ccc(OC)c(OC)c3)=NN2S(C)(=O)=O)cc1 (centres undefined)	esBAF inh 71.1
COC(=O)c1cc(NC(=O)c2c(Cl)cnn2C)cc(C(=O)OC)c1	none (no result: esBAF inh)
N#C/C(=C\c1ccco1)Sc1nc2ccccc2s1	SKN-1 inh 44.5
O=C(Nc1ccc2c(c1)OCCO2)c1ccc(CN2CCOCC2)cc1	esBAF inh 56 (no result: Vif inh)
C[C@@H]1CCCCO[C@H](CN(C)S(=O)(=O)c2cccs2)[C@@H](C)CN([C@H](C)CO)C(=O)c2cc(NS(=O)(=O)c3cccs3)ccc2O1	none (no result: SMARCA2 act, NadD inh, Vif inh, SKN-1 inh, GRIN3A LBD mod)
COc1ccc(C(=O)Nc2ccc(NC(=O)c3cccs3)cn2)cc1	GRIN3A LBD mod 17
Cc1noc(C)c1NC(=O)Nc1ccc2c(c1)C(=O)N([C@H](C)CO)C[C@H](C)[C@@H](CN(C)C(=O)Nc1ccc(F)cc1)OCCCC[C@H](C)O2	none (no result: SMARCA2 act, NadD inh, Vif inh, SKN-1 inh, GRIN3A LBD mod)
CCCSc1cc(NCCOC(=O)CCC)c([N+](=O)[O-])c2nonc12	none
Clc1ccc2nc(-c3ccccc3)c(Cc3ccsc3)n2c1	esBAF inh inconclusive (no result: SMARCA2 act, Vif inh, GRIN3A LBD mod)
O=C(Cc1cccs1)Nc1nc2ccccc2s1	esBAF inh 49
COc1ccc(NC(=O)Nc2nc3ccccc3s2)cc1	GRIN3A LBD mod 28 (no result: esBAF inh)
CCc1ccc(NC(=O)CSc2nnc(-c3n[nH]c4ccccc34)n2-c2ccccc2)cc1	GRIN3A LBD mod 23 (no result: esBAF inh)
COCCNC(=O)C[C@H]1C[C@H]2c3cc(NC(=O)COC)ccc3O[C@H]2[C@H](CO)O1	none (no result: SMARCA2 act, NadD inh, Vif inh, SKN-1 inh, GRIN3A LBD mod)
CCC(=O)Nc1cccc(NC(=S)NC(=O)c2ccc(Cl)cc2)c1	esBAF inh 61.1
Cc1c(N=C/C=C2/N(C)c3ccccc3C2(C)C)c(=O)n(-c2ccccc2)n1C	SKN-1 inh 39!
CCOc1ccc(NC(=O)c2cc3ccccc3cc2OC)cc1	esBAF inh inconclusive, GRIN3A LBD mod 32.0
Cc1cc(C)nc(Nc2ccc(C(=O)O)cc2)n1	Vif inh 58, esBAF inh inconclusive
COC(=O)C[C@H]1CC[C@@H]2[C@H](COc3ccc(NC(=O)Nc4cc(C)cc(C)c4)cc3C(=O)N2C)O1	none (no result: SMARCA2 act, NadD inh, Vif inh, SKN-1 inh, GRIN3A LBD mod)
CC(=O)N(C)C[C@@H]1Oc2cc(C#CC3CC3)ccc2S(=O)(=O)N([C@@H](C)CO)C[C@H]1C	none (no result: SMARCA2 act, NadD inh, Vif inh, SKN-1 inh, GRIN3A LBD mod)
O=C(Nc1nccs1)c1ccc(NC(=O)c2ccco2)cc1	esBAF inh 50, GRIN3A LBD mod 10
O=C(Nc1ccc(Br)cc1)c1ccco1	esBAF inh 71 (no result: Vif inh)
CNC(=O)N/N=C(\N)c1ccccn1	none
CN(C)CC(=O)Nc1ccc2c(c1)[C@H]1C[C@@H](CC(=O)N3CCc4ccccc4C3)O[C@H](CO)[C@H]1O2	none (no result: SMARCA2 act, NadD inh, Vif inh, SKN-1 inh, GRIN3A LBD mod)
Cn1c(=O)c(C#N)c(-c2ccc(F)cc2)c2cc(C(=O)c3cc(Cl)cc(Cl)c3O)cnc21	NadD inh 24.3, GRIN3A LBD mod 11.9
COc1cc2c(cc1NC(=S)NC(=O)/C=C/c1ccc(OC)c(OC)c1)oc1ccccc12	none (no result: esBAF inh)
CCOc1ccc(NC(=O)COc2ccccc2)c([N+](=O)[O-])c1	esBAF inh 62
CCc1ccc(C(=O)Nc2cc3c(cc2Cl)OCCCO3)cc1	esBAF inh 69
COc1ccc(NC2CC(=O)N(CCc3ccccc3)C2=O)cc1 (centres undefined)	SKN-1 inh 38
CC1=NN(c2ccccc2)C(=O)/C1=C/c1ccc(-c2ccc(C)c(C(=O)O)c2)o1	GRIN3A LBD mod 10 (no result: NadD inh, Vif inh, esBAF inh, SKN-1 inh)
O=c1cc(-c2ccc(F)cc2)oc2ccccc12	SKN-1 inh 53 (no result: esBAF inh)
CCC(=O)Nc1ccc2c(c1)C(=O)N(C)C[C@@H](OC)[C@H](C)CN(Cc1ccccc1C(=O)O)[C@H](C)CO2	none (no result: SMARCA2 act, NadD inh, Vif inh, SKN-1 inh, GRIN3A LBD mod)
CC(NC(=O)c1ccco1)C(=O)N1CCN(C(c2ccccc2)c2ccccc2)CC1 (centres undefined)	GRIN3A LBD mod 11
CC(O)(CS(=O)(=O)Cc1ccccc1)c1ccccc1 (centres undefined)	none
CCCc1[nH]n(-c2ccc([N+](=O)[O-])cc2)c(=O)c1C=NCCc1c[nH]c2ccccc12	GRIN3A LBD mod 22 (no result: Vif inh, esBAF inh)
C/C(=N/NS(=O)(=O)c1ccc(Cl)cc1)c1cccc(NC(=O)c2ccc(Cl)cc2Cl)c1	GRIN3A LBD mod 17.7
CC1(C)CC(=O)C2=C(C1)c1c(ccc3ccccc13)NC2c1ccc(OCC(=O)O)cc1 (centres undefined)	none
COc1ccc2[nH]c(O)c(N=NC(=O)c3ccc(NS(=O)(=O)c4cccs4)cc3)c2c1	esBAF inh 44
